Values joined by “and” are separate entries in the source; they are usually repeats but may differ in a detail not shown here. Identical values can stand only once. The panel holds about 83,000 compounds, 20% with a hit somewhere; the sample as a whole holds those more often.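 Step 1: grow cells in 96-well plates. Step 2: add test compound at a single concentration. Step 3: incubate 48 h. Step 4: record percent growth.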 Active and inactive are the calls of the source. Rule for the calls: active = growth percent below 10; inactive = the rest.
tested on: OVCAR-5 ovarian; assay: NCI-60 one-dose screen, 48 h (100 = growth as untreated, 0 = no growth, -100 = all killed); details: 10 µM unless noted

| SMILES | growth |
| --- | --- |
| O=C1/C(=C/c2ccc(F)c(F)c2)CN(C(=O)C(Cl)Cl)C/C1=C\c1ccc(F)c(F)c1 | -72.6% (active) |
| O=C1C(c2c[nH]c3ccccc23)=C(c2coc3cc(Br)ccc23)C(=O)N1O | 105% (inactive) |
| CC1=CC(C)(C)NC(=S)N1c1ccc(Cl)cc1 | 95% (inactive) and 104% (inactive) |
| O=C1/C(=C/c2ccccc2)CN(C(=O)C(Cl)Cl)C/C1=C\c1ccccc1 | 31.7% (inactive) |
| CC(=O)N1N=C(c2ccc(Nc3nc(Nc4ccc(F)cc4)nc(Nc4ccc(Cl)cc4)n3)cc2)CC1c1ccc(N(C)C)cc1 (stereo not drawn) | 65.9% (inactive) |
| CCCN1C(=O)/C(=c2\sc3n(c2=O)NC2C(N=3)N(CC)C(=O)N2CC)c2ccccc21 (stereo not drawn) | 39.6% (inactive) |
| CONC1=Nc2cc(NC(N)=NCc3ccccc3)c(N(C)C3CCCCC3)cc2OC1 | 65.5% (inactive) |
| Cc1c(CC(=O)OCCO)cc(-c2ccc(Cl)cc2)n1-c1ccccc1 | 99.6% (inactive) |
| COc1cc(/C=C2\CCC/C(=C\c3cc(CN4CCCC4)c(O)c(OC)c3)C2=O)cc(CN2CCCC2)c1O | 39.9% (inactive) |
| Fc1ccccc1-c1cnn2cc(-c3ccccc3)cnc12 | 109% (inactive) |
| CC(C)(C)c1cc(NC(=O)Nc2ccc(-c3cn4c(n3)sc3cc(OCCN5CCOCC5)ccc34)cc2)no1 | 56% (inactive) and 60.8% (inactive) |
| COc1ccc(/C=N/NC(=O)CN2CCN(c3cc4c(cc3F)c(=O)c(C(=O)O)cn4C3CC3)CC2)cc1O | 108% (inactive) |
| NNCCc1ccccc1 | 93.1% (inactive) |
